# Unmarked numbers belong to inactive results. Calls follow the shape of the dose curve; as a rule, active = well fitted activation curve with a large enough effect; inconclusive = small, poorly fitted or top-dose-only effect; inactive = flat fitted curve, though single readings scatter.
# Assay: Confirmation and Secondary Assay for Modulators of Hemoglobin Beta Chain Splicing at IVS2 705 locus (AID 930);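 also: HeLa cells stably expressing the EGFP-705 splicing reporter; % of control where 0% means no effect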
# Settings: HeLa EGFP-705 splicing reporter, GFP fluorescence, 48 h; series mostly up to 46.1 µM; activation: at the top concentration
# In short: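 Splice-correction reporter: EGFP cDNA split by beta-globin intron 2 bearing the 705 mutation, stably in HeLa. Compound incubation 2 days, 37C; fluorescent objects 5-250 µm summed per well.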
row,SMILES,activation
1,CC[C@@]1(O)C(=O)OCc2c1cc1n(c2=O)Cc2cc3cc(O)ccc3nc2-1,3.58%
2,Cc1coc2c1C(=O)C(=O)c1c-2ccc2c1CCCC2(C)C,-0.721% [at 38.3 µM]
3,COc1c(N2C[C@@H]3CCCN[C@H]3C2)c(F)cc2c(=O)c(C(=O)O)cn(C3CC3)c12,0.871%
4,Nc1ccc(S(=O)(=O)Nc2ncccn2)cc1,0.276%
